High-throughput results: PubChem BioAssay, National Center for Advancing Translational Sciences (NCATS)
SNCA expr inhib = reduces expression of the alpha-synuclein gene | HEK-293 SNCA-luciferase knock-in, luminescence, 24 h | Potency, µM (titrated, usually from 57.2 µM), usual class: inhibitors | hit rate 0.17% among 140,000 | AID 1671194; note: nearly all actives have a fitted effect of over 45% in size
IP6K1 inh = blocks human inositol hexakisphosphate kinase 1. hit rate 0.81% among 140,000. IP6K1 kinase, ADP-Glo luminescence, 2 h; active compounds read low. Q92551. activity change, % (series mostly up to about 58 µM); in the data active = activity change below about -25%
Target sequence (Q92551 whole entry, looked up): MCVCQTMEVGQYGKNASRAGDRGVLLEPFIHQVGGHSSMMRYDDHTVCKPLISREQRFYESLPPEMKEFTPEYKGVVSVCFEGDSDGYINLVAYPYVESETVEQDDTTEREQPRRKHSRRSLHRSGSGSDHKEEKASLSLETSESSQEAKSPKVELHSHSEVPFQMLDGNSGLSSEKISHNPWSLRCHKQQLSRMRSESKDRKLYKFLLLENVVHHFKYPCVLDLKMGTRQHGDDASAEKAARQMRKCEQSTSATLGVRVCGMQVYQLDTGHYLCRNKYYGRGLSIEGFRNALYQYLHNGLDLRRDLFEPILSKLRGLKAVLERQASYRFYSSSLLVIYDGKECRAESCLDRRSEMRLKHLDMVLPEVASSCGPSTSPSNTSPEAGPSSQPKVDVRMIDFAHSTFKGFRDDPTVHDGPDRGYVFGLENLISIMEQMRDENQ
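ADP-Glo luminescence measures ADP made by human IP6K1 during a 2 h RT reaction with ATP/IP6 (mix at 1.3 mM/130 uM); top library doses 57.5 and 19.1 uM final.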
GPT2 inh = GPT2 alanine aminotransferase inhibition; Recombinant GPT2, coupled pyruvate oxidase/HRP Amplex Red fluorescence; Potency, µM (series often up to 57.7 µM), hits mostly inhibitors; hit rate 0.25% among 100,000; AID 1671188; note: nearly all actives have a fitted effect of over 60% in size
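Fluorescence read-out: pyruvate from GPT2 turnover coupled to pyruvate oxidase, HRP and Amplex Red (0.2mM ThPP, 0.2U/mL PO and HRP, 50uM Amplex final). Substrates 250uM a-KG, 2mM L-alanine; enzyme 10ng/uL; 30 min RT.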
SNCA viab count = reduces viability of HEK-293 SNCA reporter cells. HEK-293-SNCA-luc viability, GF-AFC fluorescence, 24 h. Potency, µM (titrated, usually from 57.1 µM), actives largely listed as cytotoxic. hit rate 0.12% among 150,000. AID 1671193; note: nearly all actives have a fitted effect of over 30% in size
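Cytotoxicity counterscreen: after 24 h compound treatment of genome-edited SNCA-luciferase HEK-293 cells, live-cell protease substrate GF-AFC read by fluorescence after 30 min; activity scaled between DMSO (0%) and medium-only (-100%), curves Hill-fitted.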
IP6K1 conf = confirmation of human IP6K1 inhibitors | shares compounds with IP6K1 inh | recombinant IP6K1 kinase, ADP-Glo luminescence, 2 h | Potency, µM (highest dose often 49 µM), most hits filed as inhibitors | hit rate 13% among 1,200 | AID 1645852; note: nearly all actives have a fitted effect of over 65% in size
Large screens that a line does not name were inactive (follow-up assays come after a bar, where shown); ! = a repeat was not active. Rows were chosen to be rich in hits. Some 1.1% of all compounds tested hit in one or more screens of this group. Unless noted, calls come from the whole dose curve; as a rule, active = well fitted curve in the direction sought with a large enough effect; inconclusive = small, poorly fitted or top-dose-only effect, or another doubt; inactive = no such curve, though single readings can be large; an effect the other way counts as inactive or inconclusive.

Cc1nc2c(c(=O)[nH]1)CCN(C(=O)CCc1n[nH]c3c1CCCC3)C2	none
C=C1c2cccc(O)c2C(O)=C2C(=O)[C@]3(O)C(O)=C(C(N)=O)C(=O)[C@@H](N(C)C)[C@@H]3[C@@H](O)[C@H]12	IP6K1 inh -37 | IP6K1 conf inactive
CN1c2cc(C(=O)NCc3cccc(Cl)c3)ccc2C(=O)N2CCCCC21 (stereo unspecified)	none
O=C(NCC1CCOCC1)Nc1ccc(Cl)cc1C(F)(F)F	none
O=C(c1ccc(-c2ncc3cnc(-c4ccccc4)cn23)cc1)N1CCS(=O)(=O)CC1	none
O=C(Cc1c[nH]c2ncc(-c3ccc(F)c(Cl)c3)cc12)NCc1cccnc1	IP6K1 inh -26 | IP6K1 conf inconclusive
Cc1cc2cc(C(=O)N(C)Cc3ccc4nsnc4c3)ccc2o1	IP6K1 inh -32 | IP6K1 conf inconclusive
COc1ccc(NC(=O)Cn2c(=O)c(-c3cc(C)ccc3NC(C)=O)nc3ccccc32)c(OC)c1	none (no result: GPT2 inh)
COC(=O)c1cc(NC(=O)CC2C(=O)OCCN2Cc2ccccc2)cc(C(=O)OC)c1 (stereo unspecified)	IP6K1 inh -33 (no result: GPT2 inh) | IP6K1 conf inactive
NC(=O)Cc1c[nH]c2ncc(-c3ccc4c(c3)OCO4)cc12	IP6K1 inh -47 | IP6K1 conf 15µM
O=C(C1CCN([S+](=O)([O-])c2cccs2)CC1)N1CCC(N2CCOCC2=O)CC1	none
Clc1ccccc1-c1nccc(NCCN2CCOCC2)n1	none (no result: IP6K1 inh, GPT2 inh)
NC(=O)Cc1c[nH]c2ncc(-c3ccc(Cl)cc3)cc12	IP6K1 inh -43 | IP6K1 conf inconclusive
Cn1sc(=O)n(Cc2ccccc2)c1=O	IP6K1 inh -83, GPT2 inh inconclusive, SNCA viab count inconclusive (no result: SNCA expr inhib) | IP6K1 conf 18µM
CC(C)Cn1c(-c2cccc(Br)c2)nc2ccccc21	IP6K1 inh -33 (no result: GPT2 inh) | IP6K1 conf inactive
N#C/C(=C\c1cc(Br)c(O)c(Br)c1)c1nc2ccccc2c(=O)[nH]1	IP6K1 inh -29 (no result: GPT2 inh) | IP6K1 conf 1.8µM
O=C(O)C1=CC(=C(c2ccc(O)c(C(=O)O)c2)c2ccc(O)c(C(=O)O)c2)C=CC1=O	none (no result: IP6K1 inh) | IP6K1 conf 1.5µM
COc1ccc(C2=C(C)C(=O)N(Cc3ccc(C(=O)Nc4ccc(F)cc4C)cc3)S2(=O)=O)cc1	SNCA expr inhib inconclusive, IP6K1 inh -30 (no result: GPT2 inh) | IP6K1 conf inactive
O=C1C(SCCO)=C(SCCO)C(=O)c2ccccc21	SNCA expr inhib inconclusive, GPT2 inh inconclusive (no result: IP6K1 inh) | IP6K1 conf 10µM
Cc1ccc(CNC(=O)c2ccc3c(c2)CN(Cc2ccc(N(C)C)cc2)CCO3)cc1	SNCA expr inhib inconclusive
Cc1cccc(Cn2c(-c3ccccc3)nc3ccccc32)c1	none (no result: GPT2 inh)
Cc1cccc(N2CCN(c3ccc(C(=O)O)cc3NC(=O)c3cccc(Cl)c3)CC2C)c1 (stereo unspecified)	IP6K1 inh -28 (no result: GPT2 inh) | IP6K1 conf inconclusive
Nc1nc(Nc2ccc(S(N)(=O)=O)cc2)nn1C(=O)c1c(F)cccc1F	SNCA expr inhib inconclusive, IP6K1 inh -35, SNCA viab count inconclusive | IP6K1 conf inconclusive
COCCNC(=O)[C@H]1C[C@H](Oc2ccccc2)CN1S(=O)(=O)c1cn(C)cn1	none
O=S(=O)(c1ccc(F)c(Cl)c1)N1CCC(n2cnnc2C2CC2)CC1	SNCA expr inhib inconclusive
COc1cc(NC(=O)c2cc3c(=O)n(Cc4cccs4)ccc3nc2C)cc(OC)c1OC	none (no result: GPT2 inh)
NC(=O)N/N=C/c1ccc([N+](=O)[O-])o1	IP6K1 inh -50!, GPT2 inh 32µM! | IP6K1 conf inactive
CCN1CC(c2ccccc2)CC2(CCN(C(=O)COC)CC2)C1 (stereo unspecified)	IP6K1 inh -27 | IP6K1 conf inactive
O=C(Cn1ccn2nc(-c3ccccc3)c(CO)c2c1=O)NCCc1ccccc1	none
Cc1cc2c(C(C)C)c(O)c(O)c(C=O)c2c(O)c1-c1c(C)cc2c(C(C)C)c(O)c(O)c(C=O)c2c1O	SNCA expr inhib inconclusive, IP6K1 inh -59, GPT2 inh inconclusive, SNCA viab count inconclusive | IP6K1 conf inconclusive
Fc1cccc(CN2CCNc3cc(Nc4ccccc4)ncc3C2)c1	SNCA viab count inconclusive
CC1CN(c2ccc(Cl)cc2)C(=O)CN1C(=O)CCn1cccc1 (stereo unspecified)	IP6K1 inh -33 | IP6K1 conf inactive
Cc1cnc(C2CCOCC2)n1C1CCCN(Cc2ccc(C#N)cc2)C1 (stereo unspecified)	none
NC(=O)Cc1c[nH]c2ncc(-c3ccc(F)c(Cl)c3)cc12	IP6K1 inh -36 | IP6K1 conf inconclusive
Cc1ccc(Nc2ccnc(N3CCC(C(=O)N4CCCC4C)CC3)n2)cc1 (stereo unspecified)	none
Cc1nc(C)n(CCCNC(=O)c2cc(S(N)(=O)=O)ccc2F)n1	none
Oc1ccc(Nc2nc(-c3ccc(Cl)cc3)cs2)cc1	IP6K1 inh -32, GPT2 inh inconclusive (no result: SNCA expr inhib) | IP6K1 conf inconclusive
CCn1cnc2c(=O)oc3ccc(S(=O)(=O)N4CCN(c5cc(C)ccc5C)CC4)cc3c21	IP6K1 inh -28 (no result: GPT2 inh) | IP6K1 conf inactive
CCC(=O)c1cc(-c2ccc(Cl)cc2)n(-c2ccc(S(N)(=O)=O)cc2)c1C	IP6K1 inh -34 (no result: SNCA expr inhib) | IP6K1 conf inconclusive
N#CCC(C1CCCC1)n1cc(-c2ncnc3[nH]ccc23)cn1 (stereo unspecified)	none (no result: SNCA expr inhib) | IP6K1 conf inactive
CCn1ncc(N2CCCC(CC(=O)NCc3cccs3)C2)cc1=O (stereo unspecified)	none
CN1C(=O)NC(Cc2c[nH]c3c(Cl)cccc23)C1=O (stereo unspecified)	none (no result: SNCA expr inhib, IP6K1 inh, GPT2 inh, SNCA viab count) | IP6K1 conf inactive
c1ccc(Nc2cc3c(cn2)CN(Cc2ccsc2)CCN3)cc1	GPT2 inh inconclusive, SNCA viab count inconclusive
CN1CCOc2c(C(=O)NCc3cccnc3)cc(-c3ccc(N4CCOCC4)cc3)cc21	none
COc1ccc(NC(=O)N2CCc3c(C(=O)N(C)C)cccc32)cc1	SNCA expr inhib inconclusive
O=C(NOC[C@H](O)CO)c1ccc(F)c(F)c1Nc1ccc(I)cc1F	none | IP6K1 conf inactive
Cc1ccc(CNC(=O)c2c(Nc3ccccc3C)sc(C(=O)c3ccc(F)cc3)c2N)cc1	SNCA expr inhib inconclusive, IP6K1 inh -26, SNCA viab count inconclusive (no result: GPT2 inh) | IP6K1 conf inactive
O=C1c2c(O)cc(O)cc2OC(c2ccc(O)c(O)c2)C1O (stereo unspecified)	GPT2 inh inconclusive (no result: IP6K1 inh)
COc1ccccc1CCNC(=O)CCc1c(C)c2cc3c(C)c(C)oc3cc2oc1=O	IP6K1 inh -25 (no result: GPT2 inh) | IP6K1 conf inactive
CN(C)c1ccc(-c2cc(-c3ccc(=O)[nH]c3)c3cncn3c2)cc1	none | IP6K1 conf inactive
O=C(c1ccoc1)N1CCCN(Cc2ccc3c(c2)OCO3)c2ccccc21	none
O=C(NOCC1CC1)c1ccc(F)c(F)c1Nc1ccc(I)cc1Cl	none | IP6K1 conf inactive
O=C(Nc1ncc(-c2cc(C(F)F)nn2-c2c(Cl)cccc2Cl)s1)C1CC1	SNCA expr inhib inconclusive, GPT2 inh inconclusive, SNCA viab count inconclusive
O=C(c1cnccn1)N1CCC2(CCN(Cc3ccccc3)CC2)CC1	none (no result: IP6K1 inh, GPT2 inh)
CC(NC(=O)c1cccc2c1CCN2C(=O)Nc1ccccc1)c1cccnc1 (stereo unspecified)	none
